In the library only some 3.3% were active in any assay of this set; here they are far more common.
INS-1E GSIS act: GLuc luminescence reporter in INS-1E cells, primary screen for activators of glucose-dependent secretion of insulin | activation, % at 16.6 µM | 0.61% of 370,000 active | INS-1E GLuc reporter insulin secretion, 2-3 h | AID 743287;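 active means lowest replicate activation of at least 40%, so every replicate reaches that level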;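 further: 0% = median of neutral control wells and 100% = median of IBMX positive control wells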
FGF22 binding: shifts melting point of recombinant human FGF22. Q9HCT0. recombinant FGF22 thermal shift, SYPRO orange fluorescence; percent of sucrose octasulfate shift, DMSO zero. activity (Tm shift, normalised), % at 9.99 µM. 1.5% of 340,000 active. AID 651658;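 active means mean Tm shift, scaled 0 neutral to 100 positive control, at about 1.3% or above, every replicate too, limit read from the data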
Target sequence (Q9HCT0 whole entry, looked up): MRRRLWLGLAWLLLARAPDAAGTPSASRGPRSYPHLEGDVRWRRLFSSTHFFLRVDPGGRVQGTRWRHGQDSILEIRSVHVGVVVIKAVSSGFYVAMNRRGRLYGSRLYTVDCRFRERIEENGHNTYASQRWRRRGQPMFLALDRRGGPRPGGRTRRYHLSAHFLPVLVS
SIRT5 block: inhibitors of human sirtuin-5 desuccinylase; 1.1% of 330,000 active; inhibition, % at 15 µM; Purified SirT5, succinyl-peptide AMC, trypsin-coupled fluorescence; in the data active means inhibition above about 15%
Casp6 inh: caspase-6 (human) enzyme inhibition; P55212; purified caspase-6, Z-VEID-R110 cleavage fluorescence; inhibition, % at 12.5 µM; 0.53% of 350,000 active;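 active means mean inhibition across replicates at least about 35%, with every replicate also reaching that limit, limit read from the data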;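 further: 0% = median of neutral control wells and 100% = no fluorescence left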
Target sequence (P55212 24-179 limits assumed): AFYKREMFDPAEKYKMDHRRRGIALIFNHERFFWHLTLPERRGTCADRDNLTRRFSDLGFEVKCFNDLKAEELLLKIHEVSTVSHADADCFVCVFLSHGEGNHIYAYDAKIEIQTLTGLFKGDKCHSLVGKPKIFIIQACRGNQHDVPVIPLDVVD
Target sequence (P55212 194-293 limits assumed): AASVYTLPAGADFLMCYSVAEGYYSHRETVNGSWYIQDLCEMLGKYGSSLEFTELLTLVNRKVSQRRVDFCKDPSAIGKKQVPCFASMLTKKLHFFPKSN
ERAP1 inh: inhibitors of human ERAP1 aminopeptidase; Q9NZ08; recombinant ERAP1, Leu-AMC fluorescence, 60 min; inhibition, % at 10.7 µM; 0.15% of 340,000 active; AID 652197;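 active means mean replicate inhibition of at least 30%, or all replicates individually reaching that 30% level; inactive means mean below 30% and not every replicate reaching it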;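 further: 0% = neutral control wells and 100% = L-leucinethiol positive control wells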
Active calls of the source: *; . = no result given.

SMILES | INS-1E GSIS act | FGF22 binding | SIRT5 block | Casp6 inh | ERAP1 inh
CC(NC(=O)Nc1ccc(Cl)cc1)C1CCCO1 (configuration not stated) | -10 | 43* | -1 | -1 | -1
C[C@@H]1CN([C@@H](C)CO)C(=O)c2cccc(NC(=O)Nc3ccc(C(F)(F)F)cc3)c2O[C@@H]1CN(C)Cc1ccccc1 | -14 | 0 | -2 | . | -1
COc1cc(C(=O)NNC(=O)C2CC=CCC2C(=O)O)cc(OC)c1OC (configuration not stated) | 6 | 1 | -5 | -2 | -2
S=c1[nH]c2cc(Cl)c3cccnc3c2o1 | . | 1 | 1 | 51* | -2
O=C(Nc1cccc(F)c1)N1CC(=O)N2[C@@H](CO)[C@H](c3ccc(-c4ccccc4)cc3)[C@@H]2C1 | -8 | . | 2 | 2 | 3
CCn1c(N)nc2c1c(=O)n(C)c(=O)n2C | 8 | 0 | 0 | 0 | 4
O=C(CC(F)(F)F)N1C[C@@H]2[C@H](c3ccccc31)[C@@H](CO)N2C(=O)Cc1ccccc1 | 2 | 0 | 3 | 2 | 2
O=Cc1cccc(OC(=O)/C=C/c2ccco2)c1 | -23 | 0 | 2 | 87* | 0
O=C(NNC(=O)c1cccc(S(=O)(=O)Nc2ccccc2F)c1)c1ccncc1 | -7 | 0 | 18* | 1 | -1
CCOC(=O)c1[nH]c2cc(OC)c(OC)cc2c1NC(=O)c1ccc2c(c1)OCO2 | 69* | . | . | . | .
NC(=O)[C@@H]1[C@H]2C(=O)O[C@H](c3ccccc3)[C@H](c3ccccc3)N2[C@H](c2ccccc2OCCO)[C@@]12C(=O)Nc1ccc(C#CCCO)cc12 | . | 0 | 1 | 0 | -1
CC(=O)Nc1ccc(/C(C)=N/NC(=O)c2ccc(CN3CCOCC3)cc2)cc1 | -17 | 0 | 35* | -5 | -1
COc1ccc(-c2nc(S(=O)(=O)c3ccccc3)c(N3CCN(C)CC3)o2)cc1 | . | 46* | . | 0 | 2
CCC(=O)N1CCCCN2[C@H](CO)[C@H](c3ccc(C#Cc4ccccc4F)cc3)[C@@H]2C1 | 10 | 1 | -2 | -2 | 5
O=[N+]([O-])c1ccccc1S(=O)(=O)Nc1ccc(-c2ccc3nncn3n2)cc1 | 49* | 0 | 0 | -2 | 5
O=C(Cc1cccc(NC(=O)C2CCCN(C(=O)C3CCCC3)C2)c1)Nc1cccc(C(=O)N2CCOCC2)c1 (configuration not stated) | -2 | 0 | 19* | 2 | 0
O=C(CC1CC1)N1[C@H](CO)[C@H]2c3ccccc3N(S(=O)(=O)c3ccccc3)C[C@H]21 | 5 | 0 | -1 | 1 | -3
C[C@H](CO)N1C[C@H](C)[C@H](CN(C)Cc2ccc(Oc3ccccc3)cc2)Oc2ccc(NC(=O)Nc3ccc(C(F)(F)F)cc3)cc2C1=O | 11 | 0 | 8 | 0 | -4
Cn1cc(Br)c(C(=O)Nc2sc3c(c2C#N)CCC3)n1 | -5 | 0 | -2 | 3 | 3
COc1ccc(S(=O)(=O)Nc2ccc3c(c2)C(=O)N([C@H](C)CO)C[C@H](C)[C@H](CN(C)C(=O)Nc2ccccc2)OCCCC[C@@H](C)O3)cc1 | -7 | 0 | . | . | .
CCOc1ccc2nc(Cl)sc2c1 | -11 | 43* | -1 | -4 | 3
CNC[C@H]1Oc2c(NC(=O)Nc3ccc(F)cc3)cccc2C(=O)N([C@@H](C)CO)C[C@@H]1C | -3 | 0 | -2 | -1 | -17
CCOC(=O)C1(Cc2ccccc2)CCN(Cc2cn(CC(=O)OC)c3ccccc23)CC1 | -12 | 0 | -4 | -2 | -1
COc1ccc(-c2nc(CCl)cs2)cc1 | . | 43* | -1 | 0 | 0
COc1ccc(CN(C)C[C@@H]2Oc3c(NC(=O)Nc4c(C)noc4C)cccc3C(=O)N([C@H](C)CO)C[C@H]2C)cc1 | -14 | 0 | -3 | 1 | 2
SMILES | INS-1E GSIS act | FGF22 binding | SIRT5 block | Casp6 inh | ERAP1 inh
COc1cccc(NC(=S)/C(=C(\[O-])c2cc(C)n(-c3ccccc3F)c2C)[n+]2ccc(N(C)C)cc2)c1 | 0 | 43* | 0 | 1 | 0
CCCCC(=O)Nc1cccc(C(C)O)c1 (configuration not stated) | 9 | 43* | -7 | -6 | 2
O=C(c1cc([N+](=O)[O-])ccc1N1CCCCC1)N1CCCC1 | 0 | 0 | 0 | -2 | 2
C[C@H]1CN([C@@H](C)CO)S(=O)(=O)c2ccc(C#CC3CC3)cc2O[C@H]1CN(C)C(=O)Cc1ccncc1 | -4 | 0 | 1 | -3 | -2
CC(=O)NCCNC(=O)CNC(=O)c1ccc(Cl)cc1 | 47* | . | . | . | .
CNC(=O)c1sc(-c2ccccc2)nc1C | -7 | . | . | . | .
COc1ccc(-n2c(=O)c3ccccc3n(CC(=O)NCC3CCCO3)c2=O)cc1 (configuration not stated) | -2 | 44* | 2 | -8 | -2
O=S(=O)(c1ccc(NCCOCCO)nc1)N1CCCCC1 | 10 | 0 | -5 | -3 | -1
COc1ccc2c(c1)c(=O)oc1c(C)c(OC(C)C(=O)N[C@@H](Cc3c[nH]c4ccc(O)cc34)C(=O)O)ccc12 (some centres not stated) | . | . | 3 | 39* | 19
C[C@@H]1CN([C@@H](C)CO)C(=O)c2cc(NC(=O)Nc3ccccc3)ccc2O[C@@H]1CN(C)S(=O)(=O)c1cn(C)cn1 | 10 | 0 | -1 | 1 | -2
Cn1nnnc1SCC(=O)N1N=C(c2ccc(Cl)cc2)CC1c1ccco1 (configuration not stated) | . | 0 | -2 | 7 | 1
COc1cccc2cc(C(=O)NCc3ccc(Cl)cc3)c(=O)oc12 | -4 | 0 | 1 | 1 | 2
COc1ccc(/C=N/Nc2nc(-c3ccc(Cl)cc3)cc(C(F)(F)F)n2)c(OC)c1 | 76* | . | . | . | .
CN(c1ccc(OCC(=O)Nc2cc(Cl)ccc2C(=O)O)cc1)S(=O)(=O)c1ccc(F)cc1 | . | 1 | 1 | 36* | 7
COc1ccc2c3c([nH]c2c1)[C@H](CO)N(C(=O)c1cccc(F)c1)CC31CN(C(=O)c2ccccc2)C1 | -11 | 0 | . | . | -1
COCCCNC(=O)C[C@@H]1C[C@@]2(C(=O)OC)CC(C)(C)CC=C2N(CCc2ccc(OC)c(OC)c2)C1=O | -9 | 0 | 0 | 1 | .
O=C(O)COc1ccc2c(c1)O/C(=C\c1cccs1)C2=O | -22 | 42 | 8 | -4 | 10
O=C(C[C@@H]1CC[C@H](NC(=O)NC2CCCC2)[C@H](CO)O1)NCc1ccc(F)cc1 | -1 | 0 | -1 | -3 | 3
COC1OCC(O)C(OC(=O)c2ccccc2)C1OC(=O)c1ccccc1 (configuration not stated) | . | 43* | . | 1 | 3
CC(C)c1ccc(OCc2cccc(C(=O)N/N=C/c3cccnc3)c2)cc1 | -7 | 28* | -4 | 7 | 0
C[C@@H]1CN([C@@H](C)CO)C(=O)c2cccc(N(C)C)c2O[C@@H]1CN(C)Cc1ccccc1 | 2 | 0 | 23* | -1 | 0

Screening data (PubChem BioAssay)
